# Article PMC5540273 (PLoS ONE, 2017)
# Columns and labels:
# Settings in all cases: concentration: 1 μM, replicates: in singlicate; n = 1
# CLK2 = test system: CLK2
# CLK3 = test system: CLK3
# CLK4 = test system: CLK4
# CSF1R-autoinhibited = test system: CSF1R-autoinhibited
# CSF1R = test system: CSF1R
# CSK = test system: CSK
# CSNK1A1L = test system: CSNK1A1L
# CSNK1A1 = test system: CSNK1A1
# CSNK1D = test system: CSNK1D
# CSNK1E = test system: CSNK1E
# CSNK1G1 = test system: CSNK1G1
# CSNK1G2 = test system: CSNK1G2
# CSNK1G3 = test system: CSNK1G3
# CSNK2A1 = test system: CSNK2A1
# CSNK2A2 = test system: CSNK2A2
# CTK = test system: T1, CTK
# T1 construct: gene MATK
# DAPK1 = test system: DAPK1
# DAPK2 = test system: DAPK2
# DAPK3 = test system: DAPK3
# DCAMKL1 = test system: T2, DCAMKL1
# T2 construct: gene DCLK1
# 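Further: KINOMEscan kinase panel screen.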
Structure (SMILES),%Inh (CLK2),%Inh (CLK3),%Inh (CLK4),%Inh (CSF1R-autoinhibited),%Inh (CSF1R),%Inh (CSK),%Inh (CSNK1A1L),%Inh (CSNK1A1),%Inh (CSNK1D),%Inh (CSNK1E),%Inh (CSNK1G1),%Inh (CSNK1G2),%Inh (CSNK1G3),%Inh (CSNK2A1),%Inh (CSNK2A2),%Inh (CTK),%Inh (DAPK1),%Inh (DAPK2),%Inh (DAPK3),%Inh (DCAMKL1)
CCOc1nccc(-c2c(-c3ccc(F)cc3)ncn2C2CCNCC2)n1 [SB-249175],0%,11%,100%,31%,28%,0%,45%,97.4%,95.3%,99.4%,0%,32%,0%,56%,65%,0%,0%,0%,0%,25%
CN(c1ccc2c(c1)nc(NCc1ccccc1)n2C)c1ccnc(Nc2ccc(CS(C)(=O)=O)cc2)n1.Cl [GW811603],0%,43%,0%,80%,100%,14%,0%,36%,0%,18%,0%,4%,0%,16%,8%,5%,13%,0%,0%,0%
COc1cccc(NC(=O)NCCNc2ccnc(Nc3ccc(F)cc3)n2)c1 [GSK1379879],0%,0%,20%,20%,11%,0%,0%,0%,0%,0%,0%,0%,23%,0%,7%,0%,0%,0%,17%,9%
CCn1c(-c2nonc2N)nc2c(-c3ccccc3)ncc(OCCCN)c21.O=C(O)C(F)(F)F.O=C(O)C(F)(F)F [GSK260205],0%,5%,4%,0%,2%,0%,46%,69%,94.2%,98.7%,10%,0%,29%,22%,31%,0%,10%,2%,25%,0%
Cc1cc(-c2ccnc(Nc3cccc(C#N)c3)n2)cc(C)c1O [GSK1440913],89%,91.5%,95.8%,13%,14%,0%,30%,0%,76%,90.3%,17%,12%,55%,40%,46%,4%,20%,9%,5%,8%
O=C(Nc1n[nH]c2nc(-c3ccccc3)ccc12)C1CC1 [SB-708999],0%,1%,0%,36%,0%,0%,15%,0%,13%,0%,0%,0%,68%,23%,75%,0%,0%,11%,4%,4%
CC(C)c1nc(-c2ccc(F)c(NS(=O)(=O)c3c(F)cccc3F)c2)c(-c2ccnc(Nc3ccc(N4CCOCC4)nc3)n2)s1 [GSK1804250],9%,6%,21%,14%,94.5%,97.4%,19%,10%,33%,36%,7%,4%,12%,10%,0%,30%,14%,5%,20%,12%
Cl.O=C(Nc1ccc(Oc2ccc3[nH]c(NC(=O)c4ccco4)nc3c2)cc1)Nc1cc(C(F)(F)F)ccc1F [GW683134],0%,0%,61%,0%,99.8%,0%,0%,2%,10%,0%,0%,0%,7%,9%,0%,6%,3%,0%,20%,19%
COC(=O)Nc1nc2ccc(Oc3ccc(NC(=O)Nc4cc(C(F)(F)F)ccc4F)cc3)cc2[nH]1.Cl [GW654607],0%,0%,48%,30%,99.8%,0%,0%,0%,0%,13%,0%,0%,24%,0%,2%,0%,2%,0%,11%,16%
CN(C)CCOc1ccc(-c2cc(-c3ccc(Cl)c(O)c3)c(-c3ccncc3)[nH]2)cc1.Cl.Cl [SB-684387],1%,5%,3%,30%,5%,7%,2%,23%,77%,94.6%,36%,0%,37%,24%,32%,3%,14%,0%,22%,21%
Cn1cc(-c2ccc3c(c2)CCN3C(=O)Cc2cc(F)cc(C(F)(F)F)c2)c2c(N)ncnc21 [GSK2635225],19%,100%,18%,45%,95.3%,0%,1%,3%,22%,100%,22%,12%,15%,2%,0%,0%,21%,6%,19%,3%
Cc1ccccc1CC(=O)N1CCc2cc(-c3cn(C)c4ncnc(N)c34)ccc21 [GSK2603346],0%,6%,0%,0%,89%,0%,22%,9%,9%,84%,12%,5%,17%,30%,15%,14%,0%,0%,0%,0%
Cc1ccc(O)cc1Nc1ccnc2cc(-c3ccc(CN4CCCCC4)o3)ccc12 [GW557777],0%,0%,0%,0%,96.7%,82%,44%,84%,27%,34%,6%,5%,7%,0%,0%,27%,16%,3%,1%,25%
O=C(O)C(F)(F)F.O=c1[nH]ccc2nc(N[C@@H]3CCNC3)nc(Nc3cc(Cl)cc(Cl)c3)c12 [GSK2188764],95.9%,34%,82%,0%,69%,18%,56%,94%,79%,91.3%,77%,94.2%,95.1%,98.9%,100%,0%,97.3%,97.4%,100%,86%
Cc1ccc(Nc2ccnc(Nc3ccc(C)c(F)c3)n2)cc1O.Cl [GW582868],86%,3%,14%,25%,29%,0%,12%,0%,0%,19%,0%,0%,0%,0%,9%,0%,0%,0%,4%,11%
N#Cc1cnc2cc(-c3cnc(CNCCN4CCOCC4)s3)ccc2c1Nc1ccc(Oc2ccccc2)cc1 [GW664114],0%,0%,95.2%,17%,19%,96.7%,7%,0%,0%,39%,19%,0%,25%,0%,5%,26%,26%,0%,2%,19%
COC(=O)Nc1nc2ccc(Oc3ccc(CC(=O)Nc4cc(C(F)(F)F)ccc4F)cc3)cc2[nH]1 [GW680903],0%,0%,3%,50%,71%,0%,0%,0%,0%,0%,0%,0%,14%,0%,0%,0%,0%,0%,0%,11%
